Results filed as inconclusive are left out. Calls of active or inactive are those of the source. How the source made its calls, unless noted: active means hit-call score of the fitted dose curve at least 0.9, where 1 is the maximum; inactive means score below 0.9.
Legend:
[1] = biological target: Peroxisome proliferator-activated receptor gamma (Homo sapiens) (UniProt P37231); experiment: OT_PPARg_PPARgSRC1_0480: Odyssey Thera (OT) 8-hour Protein-Complementation Assay for Peroxisome Proliferator-activated Receptor Gamma / SRC-1 Co-activator (AID 2283387; active means hit-call score of the fitted dose curve at least 0.9, where 1 is the maximum;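 further: nuclear to cytoplasmic split Venus YFP fluorescence ratio reporting PPARg SRC-1 interaction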)
Chain of Peroxisome proliferator-activated receptor gamma (Homo sapiens) (P37231 whole entry, looked up, the tested form may be a part): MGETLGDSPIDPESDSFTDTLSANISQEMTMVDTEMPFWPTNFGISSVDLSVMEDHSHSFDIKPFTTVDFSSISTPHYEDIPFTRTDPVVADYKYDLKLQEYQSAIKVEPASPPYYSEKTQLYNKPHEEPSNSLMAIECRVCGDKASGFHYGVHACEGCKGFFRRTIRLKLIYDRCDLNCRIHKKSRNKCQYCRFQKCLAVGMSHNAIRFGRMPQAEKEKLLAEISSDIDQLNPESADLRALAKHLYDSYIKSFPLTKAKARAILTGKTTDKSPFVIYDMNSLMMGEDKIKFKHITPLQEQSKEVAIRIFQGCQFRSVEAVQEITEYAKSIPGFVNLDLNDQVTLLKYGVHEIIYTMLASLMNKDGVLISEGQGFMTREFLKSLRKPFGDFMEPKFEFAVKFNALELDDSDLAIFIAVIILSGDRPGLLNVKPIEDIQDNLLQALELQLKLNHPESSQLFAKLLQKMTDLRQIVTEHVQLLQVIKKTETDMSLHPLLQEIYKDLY
Method in brief: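 Protein-fragment complementation of split Venus YFP reports PPARg/SRC-1 interaction in HEK293T (transfected 48 h before treatment), exposed 8 h. Readout: N/C fluorescence ratio at 488 nm from imaging, Draq5 for segmentation, positive fit relative to DMSO.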

[2] = biological target: Peroxisome proliferator-activated receptor gamma (Homo sapiens) (UniProt P37231); experiment: OT_PPARg_PPARgSRC1_1440: Odyssey Thera (OT) 24-hour Protein-Complementation Assay for Peroxisome Proliferator-activated Receptor Gamma/ SRC-1 Co-activator (AID 2283388; active means hit-call score of the fitted dose curve at least 0.9, where 1 is the maximum;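 further: nuclear to cytoplasmic ratio of reconstituted Venus YFP fluorescence in fixed imaged cells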)
Method in brief: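 Readout is the 488 nm N/C fluorescence ratio from fixed, Draq5-stained HEK293T cells after 24 h compound exposure. Cells carried transiently transfected PPARg and SRC-1 fused to Venus fragments, transfected 48 h before treatment.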

[3] = read-out: Tumor necrosis factor receptor superfamily member 6 (Homo sapiens) (UniProt P25445); experiment: LTEA_HepaRG_FAS: Life Technologies and Expression Analysis (LTEA) Assay for Fas cell surface death receptor (FAS) using HepaRG (AID 2283447); details: mRNA level, 48 h; actives raise or lower the signal
Method in brief: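 FAS transcript level was measured by TaqMan qRT-PCR against three housekeeping genes after 48 h chemical exposure. Cells were HepaRG, 0.5% DMSO vehicle, with a top concentration of 100 uM and half-log dilutions over eight points, in duplicate.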

[4] = read-out: Fatty acid synthase (Homo sapiens) (UniProt P49327); experiment: LTEA_HepaRG_FASN: Life Technologies and Expression Analysis (LTEA) Assay for Fatty Acid Synthase (FASN) using HepaRG (AID 2283448); details: mRNA level, 48 h; actives raise or lower the signal;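 on AC50: differentiated human HepaRG liver cells in serum-free induction medium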
Method in brief: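 In human HepaRG cultures, 48 h chemical exposure (up to 100 uM, 0.5% DMSO) preceded TaqMan qRT-PCR of FASN.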

[5] = read-out: Cyclin Dependent Kinase Inhibitor 1A (CDKN1A), CDKN1A (gene 1026); experiment: LTEA_HepaRG_CDKN1A: Life Technologies and Expression Analysis (LTEA) Assay for Cyclin Dependent Kinase Inhibitor 1A (CDKN1A) using HepaRG (AID 2283450); details: mRNA level, 48 h; actives raise or lower the signal
Method in brief: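 Expression quantified by Fluidigm qRT-PCR with ACTB, GAPDH and POLR2A normalization, fitted bidirectionally against 0.5% DMSO. Cells: HepaRG, plated 48 h then treated 48 h in serum-free induction medium, top concentration 100 uM with half-log dilutions.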

[6] = read-out: Cyclin D1 (CCND1), CCND1 (gene 595); experiment: LTEA_HepaRG_CCND1: Life Technologies and Expression Analysis (LTEA) Assay for Cyclin D1 (CCND1) using HepaRG (AID 2283451); details: mRNA level, 48 h; actives raise or lower the signal;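 on AC50: differentiated human HepaRG liver cells in serum-free induction medium; TaqMan qRT-PCR transcript level normalised to ACTB GAPDH and POLR2A housekeeping genes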
Method in brief: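 Expression of CCND1 was quantified by qRT-PCR on Fluidigm arrays using ACTB, GAPDH and POLR2A as reference genes. HepaRG cultures, plated 48 h beforehand, were dosed for 48 h at up to 100 uM (half-log, 8 points) in 0.5% DMSO.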

[7] = read-out: catalase (CAT), CAT (gene 847); experiment: LTEA_HepaRG_CAT: Life Technologies and Expression Analysis (LTEA) Assay for catalase (CAT) using HepaRG (AID 2283452); details: mRNA level, 48 h; actives raise or lower the signal;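 on AC50: TaqMan qRT-PCR signal normalized to ACTB GAPDH and POLR2A housekeeping genes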
Method in brief: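 Expression of CAT was quantified by TaqMan qRT-PCR with ACTB/GAPDH/POLR2A normalization after 48 h chemical exposure of HepaRG. Eight-point half-log series, top 100 uM, in 0.5% DMSO; gain or loss fitted against vehicle.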

[8] = read-out: flavin-containing dimethylaniline monooxygenases 3 (FMO3), FMO3 (gene 2328); experiment: LTEA_HepaRG_FMO3: Life Technologies and Expression Analysis (LTEA) Assay for flavin-containing dimethylaniline monooxygenases 3 (FMO3) using HepaRG (AID 2283453); details: mRNA level, 48 h; actives raise or lower the signal;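 on AC50: differentiated human HepaRG liver cells in serum-free induction medium; FMO3 transcript by TaqMan qRT-PCR normalized to ACTB GAPDH and POLR2A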
Method in brief: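 Eight-point concentration-response in serum-free HepaRG cultures (top 100 uM, 0.5% DMSO, 48 h). Read-out: FMO3 mRNA level normalized to three endogenous control genes, fitted bidirectionally versus vehicle.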

[9] = read-out: Cytochrome P450 (CYP1A1), CYP1A1 (gene 1543); experiment: LTEA_HepaRG_CYP1A1: Life Technologies and Expression Analysis (LTEA) Assay for Cytochrome P450 (CYP1A1) using HepaRG (AID 2283454); details: mRNA level, 48 h; actives raise or lower the signal
Method in brief: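 CYP1A1 transcript levels measured by Fluidigm qRT-PCR against three housekeeping genes, 48 h after chemical dosing of human HepaRG cells (highest concentration 100 uM, half-log steps, 0.5% DMSO vehicle). Gain or loss of signal fitted relative to DMSO.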

[10] = read-out: CFLAR gene, CFLAR (gene 8837); experiment: LTEA_HepaRG_CFLAR: Life Technologies and Expression Analysis (LTEA) Assay for CFLAR gene using HepaRG (AID 2283455); details: mRNA level, 48 h; actives raise or lower the signal
Method in brief: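 Transcript level by qRT-PCR (normalized to ACTB, GAPDH and POLR2A) after 48 h chemical exposure of HepaRG cells, top concentration 100 uM with half-log steps, 0.5% DMSO vehicle, duplicates; fitted bidirectionally against DMSO baseline.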

[11] = read-out: Forkhead box O1 (FOXO1), FOXO1 (gene 2308); experiment: LTEA_HepaRG_FOXO1: Life Technologies and Expression Analysis (LTEA) Assay for Forkhead box O1 (FOXO1) using HepaRG (AID 2283456); details: mRNA level, 48 h; actives raise or lower the signal
Method in brief: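 FOXO1 transcript quantified by qRT-PCR after 48 h chemical exposure (top 100 uM, half-log steps, 0.5% DMSO) of HepaRG cells, housekeeping-normalized (ACTB/GAPDH/POLR2A). Changes fitted in both directions relative to vehicle.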

[12] = read-out: Cyclin D2 (CCND2), CCND2 (gene 894); experiment: LTEA_HepaRG_CCND2: Life Technologies and Expression Analysis (LTEA) Assay for Cyclin D2 (CCND2) using HepaRG (AID 2283449); details: mRNA level, 48 h; actives raise or lower the signal
Method in brief: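 CCND2 transcript levels, quantified by qRT-PCR and normalised to three housekeeping genes, were fitted bidirectionally against 0.5% DMSO. HepaRG cultures were dosed 48 h in duplicate with an 8-point half-log series up to 100 uM.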

[13] = CEETOX_H295R_CORTIC: CeeTox H295R High-throughput Steroidogenesis Assay for Corticosterone (CORTIC) (AID 2283437); details: actives raise or lower the signal
Method in brief: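 Medium corticosterone was quantified by tandem mass spectrometry following 48 hours of chemical exposure (0.1% DMSO) in human H295R cells previously stimulated 48 hours with 10 uM forskolin. Viability checked by MTT; chemicals diluted and retested when viability fell below 70%.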

[14] = CEETOX_H295R_CORTISOL: CeeTox H295R High-throughput Steroidogenesis Assay for Cortisol (AID 2283438); details: actives raise or lower the signal;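 further: cortisol secreted into medium quantified by LC-MS/MS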
Method in brief: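 Steroidogenesis in H295R, per modified OECD 456: 48 h forskolin (10 uM), then 48 h exposure, 0.1% DMSO. Cortisol by extraction and tandem MS; viability by MTT (570/650 nm); cytotoxic chemicals diluted and re-tested.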

[15] = CEETOX_H295R_DOC: CeeTox H295R High-throughput Steroidogenesis Assay for DOC (AID 2283439); details: actives raise or lower the signal
Method in brief: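 H295R, fsk 10 uM ×48 h pre, cmpd ×48 h (0.1% DMSO). Media → MTBE extr. → LC-MS/MS, DOC. Bidirectional fit vs DMSO; MTT viability same wells, re-test diluted if <70%.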

Measured: AC50

Chain of Fatty acid synthase (Homo sapiens) (P49327 whole entry, looked up): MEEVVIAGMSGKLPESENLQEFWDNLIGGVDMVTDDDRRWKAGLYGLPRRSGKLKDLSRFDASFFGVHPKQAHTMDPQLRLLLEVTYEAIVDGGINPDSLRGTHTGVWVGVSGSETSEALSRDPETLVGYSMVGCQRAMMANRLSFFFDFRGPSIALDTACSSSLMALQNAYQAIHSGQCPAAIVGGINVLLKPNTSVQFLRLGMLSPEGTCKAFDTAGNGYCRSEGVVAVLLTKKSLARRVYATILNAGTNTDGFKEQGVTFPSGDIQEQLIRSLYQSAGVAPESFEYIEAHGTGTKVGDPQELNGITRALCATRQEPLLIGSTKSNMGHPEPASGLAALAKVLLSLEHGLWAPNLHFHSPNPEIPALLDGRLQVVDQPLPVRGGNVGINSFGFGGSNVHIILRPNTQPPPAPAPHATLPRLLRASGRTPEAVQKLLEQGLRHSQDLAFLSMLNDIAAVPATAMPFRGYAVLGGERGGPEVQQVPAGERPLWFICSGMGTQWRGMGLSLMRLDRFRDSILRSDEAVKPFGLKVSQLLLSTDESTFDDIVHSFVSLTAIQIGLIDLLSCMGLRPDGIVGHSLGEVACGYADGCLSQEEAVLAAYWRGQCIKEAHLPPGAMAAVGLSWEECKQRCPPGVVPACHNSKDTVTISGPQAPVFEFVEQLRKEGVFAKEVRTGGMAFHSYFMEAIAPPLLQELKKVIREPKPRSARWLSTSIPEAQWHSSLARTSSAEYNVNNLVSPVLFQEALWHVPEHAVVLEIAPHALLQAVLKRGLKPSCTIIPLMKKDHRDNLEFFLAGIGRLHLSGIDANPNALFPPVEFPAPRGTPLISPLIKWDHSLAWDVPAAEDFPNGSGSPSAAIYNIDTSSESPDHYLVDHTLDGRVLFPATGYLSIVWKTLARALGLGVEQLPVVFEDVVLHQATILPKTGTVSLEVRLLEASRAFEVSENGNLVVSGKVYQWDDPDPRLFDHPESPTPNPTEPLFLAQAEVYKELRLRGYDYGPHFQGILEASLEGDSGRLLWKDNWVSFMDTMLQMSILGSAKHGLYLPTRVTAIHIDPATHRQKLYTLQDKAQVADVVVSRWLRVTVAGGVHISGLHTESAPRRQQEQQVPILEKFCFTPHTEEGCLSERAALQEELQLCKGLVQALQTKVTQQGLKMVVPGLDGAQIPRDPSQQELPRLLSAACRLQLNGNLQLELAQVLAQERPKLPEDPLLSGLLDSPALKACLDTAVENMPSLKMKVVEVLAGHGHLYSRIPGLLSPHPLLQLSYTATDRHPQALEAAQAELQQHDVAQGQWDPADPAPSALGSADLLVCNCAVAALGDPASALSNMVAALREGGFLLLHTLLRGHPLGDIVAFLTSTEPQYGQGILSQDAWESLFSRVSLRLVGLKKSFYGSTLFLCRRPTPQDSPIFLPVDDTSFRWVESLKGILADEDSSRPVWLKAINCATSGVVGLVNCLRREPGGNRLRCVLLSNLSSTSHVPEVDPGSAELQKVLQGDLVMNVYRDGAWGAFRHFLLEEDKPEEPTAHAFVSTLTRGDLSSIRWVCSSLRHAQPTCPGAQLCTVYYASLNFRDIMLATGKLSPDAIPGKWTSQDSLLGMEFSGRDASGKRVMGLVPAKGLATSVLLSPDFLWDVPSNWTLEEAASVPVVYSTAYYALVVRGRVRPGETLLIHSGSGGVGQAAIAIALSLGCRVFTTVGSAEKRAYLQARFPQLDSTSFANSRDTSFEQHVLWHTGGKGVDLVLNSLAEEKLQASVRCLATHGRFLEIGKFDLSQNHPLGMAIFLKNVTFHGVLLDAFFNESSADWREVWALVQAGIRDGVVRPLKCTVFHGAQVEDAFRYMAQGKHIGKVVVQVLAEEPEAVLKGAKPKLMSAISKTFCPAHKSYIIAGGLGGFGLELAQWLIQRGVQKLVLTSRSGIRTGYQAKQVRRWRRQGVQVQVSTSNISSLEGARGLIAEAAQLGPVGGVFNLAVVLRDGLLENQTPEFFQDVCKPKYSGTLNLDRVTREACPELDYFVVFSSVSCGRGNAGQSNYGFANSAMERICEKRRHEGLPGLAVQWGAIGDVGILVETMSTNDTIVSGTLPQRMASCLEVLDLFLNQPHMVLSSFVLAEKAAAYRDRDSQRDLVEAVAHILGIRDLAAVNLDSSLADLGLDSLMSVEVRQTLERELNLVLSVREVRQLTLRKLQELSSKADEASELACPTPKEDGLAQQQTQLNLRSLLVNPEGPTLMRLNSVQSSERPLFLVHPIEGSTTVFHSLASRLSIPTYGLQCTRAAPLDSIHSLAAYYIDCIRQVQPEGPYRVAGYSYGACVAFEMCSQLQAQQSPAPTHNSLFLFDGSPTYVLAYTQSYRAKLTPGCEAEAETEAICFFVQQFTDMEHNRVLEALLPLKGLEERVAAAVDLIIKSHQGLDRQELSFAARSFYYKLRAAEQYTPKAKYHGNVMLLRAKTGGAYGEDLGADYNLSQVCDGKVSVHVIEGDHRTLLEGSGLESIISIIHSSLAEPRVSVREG

Cc1ccccc1[N+](=O)[O-]
not listed: [12] | [13] | [14] | [15]
inactive: all other assays above

CCCCCCCCCC[N+](C)(C)CCCCCCCCCC
active: [4] 42.7 µM | [5] 88.2 µM | [6] 50 µM | [8] 79.4 µM | [9] 22.9 µM | [10] 76.5 µM
inactive: [1] | [2] | [3] | [12] | [7]

C=CC(N)=O
not listed: [1] | [2] | [11]
inactive: all other assays above

O=C(O)C(F)(F)C(F)(F)C(F)(F)C(F)(F)C(F)(F)C(F)(F)C(F)(F)C(F)(F)C(F)(F)F
inactive: [1] | [2] | [12] | [9]
active: [3] 89.3 µM | [4] 31.1 µM | [5] 16.8 µM | [6] 12.6 µM | [7] 65.3 µM | [8] 35.3 µM | [10] 89.5 µM | [11] 81.6 µM

C1CC2OC2CC1C1CO1 (centres undefined)
not listed: [6] | [12] | [13] | [14] | [15]
inactive: all other assays above

CCOC(=O)C(O)(c1ccc(Cl)cc1)c1ccc(Cl)cc1
active: [9] 47.1 µM
not listed: [13] | [14] | [15]
inactive: all other assays above

Cc1cccc([N+](=O)[O-])c1
active: [9] 50 µM
not listed: [3] | [13] | [14] | [15]
inactive: all other assays above

CC(C)(c1ccccc1)c1ccc(O)cc1
not listed: [10] | [11] | [12] | [13] | [14] | [15]
inactive: all other assays above

O=NN(c1ccccc1)c1ccccc1
active: [9] 25.9 µM
not listed: [11] | [13] | [14] | [15]
inactive: all other assays above

COc1ccc(O)c(C(C)(C)C)c1
not listed: [6] | [11] | [13] | [14] | [15]
inactive: all other assays above

Reference: PubChem BioAssay (EPA / NIEHS)
